ChEMBL document CHEMBL3988442, “University of Dundee, Small-Polar-MMV Screening Library” (2021)
In all, about 48,000 compounds went through this assay and about 13,000 (27%) showed an effect of 50% or more. Some of the results follow.

Test system: Wolbachia pipientis
Assay: Anti-Wolbachia Cell-Based Screen
Format: functional
Parameters: scale not given: in the data most compounds retested in dose-response had high values
Settings: 5 µM

Row | Structure (SMILES) | Percent Effect [%]
1 | CN1CCCC1c1nccnc1-c1ccc(C(=O)O)cc1 (centres undefined) | 141.8
2 | CCc1nnc(C(C)N2CCN(CCC(C)(C)C)CC2)o1 (centres undefined) | 109.6
3 | COCCn1cnnc1CN(C)c1nc(N)ncc1C | 15.34
4 | CCc1ccccc1OC1CN(C(=O)c2cccs2)C1 | 3.168
5 | CCOc1ccc(Cl)c(C(=O)NC(C)C(N)=O)n1 (centres undefined) | -12.05
6 | OCC(CO)N1CCC(c2nnc(Cn3ccnc3)n2C2CC2)CC1 | 11.43
7 | CCCS(=O)(=O)N1C[C@@H](c2nc(C)no2)C[C@H]2OCC[C@H]21 | 120.5
8 | CC(C)[C@H]1COC(=O)N1Cc1nncn1C(C)C | 9.429
9 | CN(C)c1nc(CNC(=O)NC2CCc3ccccc32)cs1 (centres undefined) | 14.75
10 | O=C(c1ccsc1)N1C[C@@H]2CCN(C(=O)c3cccc(F)c3)[C@@H]2C1 | -29.62
11 | O=C(N1CCCO1)[C@@]12CCO[C@@H]1CCN(Cc1ccsc1)C2 | 127
12 | CNc1c(NCc2ccco2)c(=O)c1=O | 113.6
13 | CNc1cc(CNC(=O)c2ccccc2)nc(-c2ccncc2)n1 | -7.143
14 | COCCOc1ccc(NC(=O)C2CC(=O)N(C(C)C)C2)cn1 (centres undefined) | 102.1
15 | COc1ncnc2c1CCN(c1cccc(F)c1)CC2 | 16.21
16 | O=C(CC1CCCO1)NCCc1ccccc1Br (centres undefined) | -5.645
17 | CS(=O)(=O)N1CCCn2nc(CNc3ncccn3)cc2C1 | -7.874
18 | CN(C)c1ccccc1C(=O)N1CCCC(c2ccc(C(=O)O)cc2)C1 (centres undefined) | 127.7
19 | CN1CC(=O)N(c2ccccc2)CC12CCN(C(=O)c1ccnnc1)C2.O=C(O)C(F)(F)F (centres undefined) | 94.6
20 | Cc1cc(NC(=O)CCN(CC2CCOC2)C2CC2)no1 (centres undefined) | 14.41
21 | CCCC(=O)Nc1cc2c(cc1OC)NC(=O)CC2c1ccc(CC)o1 (centres undefined) | 133.6
22 | Cc1cc(C)nc(N2CCCC(c3cccc(-n4ccnc4)n3)C2)n1 (centres undefined) | 122.3
23 | COc1ccc2c(c1)OCC(Cc1cnc(N)c(C)c1)C2 (centres undefined) | 16.7
24 | Cc1nocc1C(=O)N1CCc2c(CN(C)C(C)C)n[nH]c2C1 | -1.781
25 | CC(C)N(C(=O)N1CCn2cncc2C1)C(C)C | 10.83
26 | COCc1cn(C2CCN(Cc3ccc(Cl)s3)CC2)nn1 | 0.9369

Row | Structure (SMILES) | Percent Effect [%]
27 | O=C(CCC(=O)Nc1ccccc1)NCC(=O)c1ccc(F)cc1F | -8.283
28 | CC1CCN(S(=O)(=O)NCc2ccccc2Cn2cncn2)CC1 | 5.954
29 | CCCc1nc(CN2CCCC2Cn2cccn2)cs1 (centres undefined) | -10.42
30 | CCn1c(CC2CCN(C(=O)C3CCOC3)CC2)nn(C)c1=O (centres undefined) | 3.513
31 | CN1CCOC[C@H]1c1nc(C(C)(C)C)c[nH]1 | 12.45
32 | COc1cccc(N2CC3(CCN(Cc4nccn4C)C3)CC2=O)c1.O=C(O)C(F)(F)F (centres undefined) | 13.06
33 | COc1ccc2nc(NC(=O)c3c(C(=O)O)cnn3C)sc2c1 | 107.5
34 | O=C1CCCN1CCN1CC[C@@]2(O)CCN(c3ncccn3)C[C@H]2C1 | -11.72
35 | CC(C)Cc1cc(NC(=O)c2n[nH]c3ccccc23)n(C)n1 | 100
36 | Cc1nsc(NCc2ccc(CS(=O)(=O)NC(C)C)cc2)n1 | -12.57
37 | O=C1CCN(C(=O)C2(c3ccc(F)cc3)CCOCC2)CCN1 | 5.245
38 | CN1CCC(Oc2ccc(NC(=O)c3cccc(Cl)c3)cc2)CC1 | -9.86
39 | Cc1ccn(CCC(=O)NCc2ccc(C)o2)n1 | 96.24
40 | O=C1CC(NCc2ccc(Cl)s2)CN1Cc1cccc(F)c1 (centres undefined) | 20.87
41 | CCOc1ccc(C#N)cc1NCC(=O)NC(=O)Nc1ccccc1 | 91.19
42 | Cc1cc(CNC(=O)c2cc(COc3cncc(Cl)c3)on2)n[nH]1 | -4.866
43 | CSCC(=O)N1CCCN(c2ccncc2C)CC1 | -12.26
44 | Cc1ncc(S(=O)(=O)Nc2ccnn2C2CCCCC2)[nH]1 | -19.02
45 | CS(=O)(=O)N1CCCN(CCCSCc2ccccc2)CC1 | 0.2965
46 | CCCc1cc(C(=O)N(Cc2cccnc2)C2CCCCC2)[nH]n1 | 21.65
47 | Cc1nc(O)cc(C2CCCN2CCO)n1 (centres undefined) | 112.5
48 | Cc1cccc(-c2noc(CN3CC(n4cccn4)C3)n2)c1 | 120.1
49 | CNC(=O)c1ccc(C(=O)N2CCCC(n3ccnc3C)C2)cn1 (centres undefined) | 94.35
50 | Cc1ccc(S(=O)(=O)N2C[C@H]3C[C@H](NC(=O)c4ccnn4C)[C@H]3C2)cc1 | -12.92
51 | COCc1ncn(Cc2nc(-c3ccco3)oc2C)n1 | -24.79
52 | CC(C)(C)c1cc(C(=O)N2CCC(c3cnccn3)CC2)[nH]n1 | 96.1

Row | Structure (SMILES) | Percent Effect [%]
53 | COc1cc2ccccc2cc1C(=O)N1CCCC(c2nncn2C)C1 (centres undefined) | 138.9
54 | Cc1c(C(=O)NCC2CCN(Cc3c[nH]cn3)C2)[nH]c2ccccc12 (centres undefined) | 1.148
55 | O=C(c1cn(-c2ccccc2Cl)nn1)N1CCSCC1 | 139.5
56 | COCCn1cnc(-c2cc(C(=O)NC(C)C)c3ccccn23)c1 | -8.086
57 | O=C(Cc1cccc(O)c1)N1CCC2(CC1)c1ccccc1CC2O (centres undefined) | -3.302
58 | Cc1cc(CN(C)C(=O)c2cc(COc3ccccc3)[nH]n2)n[nH]1 | -16.83
59 | CN(c1ccc(F)c(F)c1)S(=O)(=O)c1cc(C(=O)O)cs1 | 2.683
60 | Cn1c(N)nnc1SC1CCCN(c2ccccc2)C1=O (centres undefined) | -9.447
61 | Cc1csc(C2(NCC(O)COc3ccc(F)cc3)CCC2)n1 (centres undefined) | -11.72
62 | CCc1nc(CN2CCCN(C(=O)c3ccccc3)CC2)cs1 | 5.45
63 | COc1ccc(C(C)NC(=O)Nc2nnc(C)s2)c(OC)c1 (centres undefined) | 5.487
64 | CSc1ccc(NC(=O)NCC(O)C(C)C)cc1F (centres undefined) | -14.41
65 | COCCN(CC1CC1)c1nc(CCN)nc2ccccc12 | 101.5
66 | O=S(=O)(CCCc1ccccc1)Cc1nnnn1C1CC1 | -8.499
67 | CN(C)CC1(O)CCCN(C(=O)c2cnc(-c3ccccn3)nc2)C1 (centres undefined) | 7.408
68 | CC(C)(NC(=O)C1CCCN(C2CCCC2)C1)c1nnc(N)s1 (centres undefined) | -3.514
69 | CN(C)c1nccc(N(C)Cc2nc3ccccc3n2C)n1 | -8.65
70 | Cc1ccc2c(c1)N(C(=O)C1CCCOC1)CCC2 (centres undefined) | 0.6184
71 | COc1ccnc(N2CCN(C(=O)Cc3ccc(C)s3)CC2)n1 | 0.2283
72 | Cc1c2ncn(CC(=O)N(C)C)c(=O)c2nn1C | -2.054
73 | O=C(NCC1OCCc2cn(CC3CC3)nc21)c1ccsc1 (centres undefined) | -6.452
74 | CC(Cn1ccnc1)NC(=O)N1CCN(Cc2cccnc2)CC1 (centres undefined) | -2.682
75 | Cc1noc(NCc2ccc(F)cc2F)n1 | 23.53
76 | Cc1cccc(S(=O)(=O)N2C[C@H]3C[C@H](C(=O)NCC4CC4)[C@@H](C2)O3)c1 | -9.673
77 | COc1cccc(CNc2cc(CO)ccc2Cl)c1 | -79.64
78 | Cn1cc(C(=O)NC2CCN(C(=O)NCCSC(F)(F)F)CC2)cn1 | 19.88

Row | Structure (SMILES) | Percent Effect [%]
79 | O=C(NCCc1cccnc1)c1ccc2nccn2c1 | -5.38
80 | Cc1ccc(F)cc1-n1c(COC(C)C)n[nH]c1=O | 6.19
81 | COCC1CC2(CCN(C(=O)c3oc4ccccc4c3C)CC2)CO1 (centres undefined) | -1.277
82 | COC(=O)C(c1cc(F)ccc1F)N(C)C(=O)c1cnccn1 (centres undefined) | 118.4
83 | CCO[C@H]1CC[C@H]2[C@@H]1OCCN2C(=O)COc1ccccc1 | 94.92
84 | CC(=O)Nc1nc(C(=O)NCCOc2ccc(C)cc2)cs1 | -6.104
85 | CCOc1cccc(CNC(C)c2ccc(-n3ccnc3)cc2)c1O (centres undefined) | -2.856
86 | CCc1cnc(C)nc1NCCNc1nc(C)cc(=O)[nH]1 | -6.452
87 | Cc1nc(NC2CCCC2)cc(C2CCN2C(=O)c2cccnc2)n1 (centres undefined) | -5.726
88 | Cc1ncnc(N2CCCN(c3nc4ccccc4s3)CC2)c1C | -5.721
89 | O=C(NCc1nc[nH]n1)c1cc(COc2cccc(F)c2)[nH]n1 | -19.41
90 | Cc1ccc(CN2CCC3(CC2)NC(=O)CC3c2ccccc2)s1.O=C(O)C(F)(F)F (centres undefined) | 95.7
91 | CCNC(=O)NC1CN(Cc2ccncc2Cl)C[C@@H]1OC (some centres undefined) | -18.14
92 | O=C(NCc1nc(NC2CCCC2)c2cc(Cl)ccc2n1)c1ccoc1 | 13.57
93 | CN1CCN(CC(=O)NCc2ccco2)Cc2ccccc21 | -30.17
94 | FC(F)(F)c1ccc(CN2CCN(Cc3cscn3)CC2)cc1 | -5.816
95 | CNC(=O)CN1CCC(CN(C)CCSc2ccccc2)CC1 | 112.7
96 | O=C(NS(=O)(=O)c1ccccc1)c1ccccc1F | -14.83
97 | COc1ccccc1OCCN1CCCC(c2cc(C(N)=O)[nH]n2)C1 (centres undefined) | -3.836
98 | Nc1nccc(C2CN(Cc3ccc(-c4ccccc4C(=O)O)o3)C2)n1 | 91.52
99 | Cc1nn(C)c2c(=O)n(CC(=O)Nc3cc(Cl)cc(Cl)c3)nnc12 | 4.089
100 | O=C(CCNCc1cccc2c1OCCCO2)NC1CCCC1 | -1.594
101 | CC1c2ncc(CN3CCN(C)CC3)n2CCN1Cc1cnn(C)c1.O=C(O)C(F)(F)F.O=C(O)C(F)(F)F.O=C(O)C(F)(F)F (centres undefined) | 96.74
102 | COc1cnc(C2(O)CCN(C(=O)c3scnc3C)CC2)c(OC)n1 | 77.74
103 | Cc1cc(C(=O)NCc2ccc(N3CCCC(C(N)=O)C3)cc2)[nH]n1 (centres undefined) | -1.321
104 | CC(C)n1ccnc1C1CCN(C(=O)C2COc3ccccc3O2)CC1 (centres undefined) | -5.747
